Experimental data taken from PubChem BioAssay (NCI).
About 83,000 compounds went through this panel and 20% of them were active in at least one assay; those are over-represented in the sample as a whole.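 Values shown are percent growth following 48 h exposure of cells in 96-well plates to a single concentration of compound; below 10 was considered active.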 Active and inactive are the calls of the source.

Tested on: M14 melanoma
Assay: NCI-60 one-dose screen, 48 h (100 = growth as untreated, 0 = no growth, -100 = all killed)
Conditions: 10 µM unless noted

Row | SMILES | growth
1 | O=[N+]([O-])c1ccc(N/N=C\c2ccccc2[N+](=O)[O-])nc1 | 126% (inactive)
2 | CN1COc2ccc3ccccc3c2C1 | 86.4% (inactive)
3 | O=C(Nc1cccc2ccccc12)c1cc2c(cc1Br)OCO2 | 162% (inactive)
4 | Cc1cc(NC(=O)Nc2cc(Cl)ccc2C)no1 | 109% (inactive)
5 | O=C1C[C@@H]2/C(=C(O)\C=C\c3ccccc3)C(=O)C=C[C@@H]2O1 | -65.9% (active)
6 | O=C1/C(=C/c2ccc([N+](=O)[O-])o2)Oc2ccc(Cl)cc21 | -18.8% (active)
7 | c1ccc(N2CCN(c3nncc4ccccc34)CC2)nc1 | 102% (inactive)
8 | O=C(Nc1ccc(Oc2ccc(NC(=O)Nc3ccc([N+](=O)[O-])cc3)cc2)cc1)Nc1ccc([N+](=O)[O-])cc1 | 5.41% (active)
9 | Cc1cc(C)n(C(=O)c2nn(-c3ccc(Cl)cc3)cc2O)n1 | 45.7% (inactive)
10 | NC(=O)c1ncn([C@@H]2O[C@H](CO)[C@@H](O)[C@H]2O)n1 | 98.8% (inactive)
11 | CCCCN(CCCC)CCCOC(=O)c1ccc(N)cc1 | 93.7% (inactive)
12 | COc1ccc2c(c1)C(=O)/C(=C/c1ccc([N+](=O)[O-])s1)O2 | -20.6% (active)
13 | CCCCCCCCCCCCCCCCCC1=NC(C)(C)CN1CCO | -74.7% (active)
14 | COc1cc([C@@H]2c3cc4c(cc3C(O[C@@H]3O[C@@H]5CO[C@@H](c6cccs6)OC5[C@H](O)[C@H]3O)C3COC(=O)[C@@H]32)OCO4)cc(OC)c1O (stereo not given in full) | -43.2% (active)
15 | CC12CCC3C(CCC4CC(=O)/C(=C\O)CC43C)C1CCC(=O)O2 (stereo not given) | 95.2% (inactive)
16 | O=C(Nc1ccc(Cl)cc1Cl)Nc1ccc(-c2cccnc2)cc1N1CCC(CO)CC1 | 36% (inactive)
17 | CCN(CC)CCCCNc1c2ccccc2[n+](C)c2c1[nH]c1ccccc12 | -28.4% (active)
18 | Cc1ccc(NC(=O)Nc2ccc(-c3cccnc3)cc2N2CCC(CO)CC2)cc1 | 27.1% (inactive)
19 | COc1cc(C2CC(c3ccc(C)cc3)=NN2C(C)=O)ccc1Oc1ccnc2cc(Cl)ccc12 (stereo not given) | 106% (inactive)
20 | C[n+]1c2ccccc2c(NC2CCNCC2)c2[nH]c3ccccc3c21 | 60.1% (inactive)
21 | Clc1ccc([C@@H]2C[C@@H]3Cc4cc(Br)c5ccccc5c4N2O3)c(Cl)c1 | 75.6% (inactive)
22 | C=C(C)[C@@H]1C[C@H](O)Cc2cc(Cl)cc(Cl)c2N1 | 110% (inactive)

Tested on: HCT-15 colon
Assay: as above
Conditions: 10 µM unless noted

Row | SMILES | growth
23 | NC(=O)N/N=C/c1ccc(Br)o1 | 96.1% (inactive)
24 | COc1ccc(OC)c2c1[nH]c(=O)c1c3ccccc3cn21 | -46.5% (active)
25 | O=c1c(O)cccn1CCCNCCCN(CCCn1cccc(O)c1=O)CCCn1cccc(O)c1=O | 99.2% (inactive)
26 | CN(CCOc1ccc(CC2SC(=O)NC2=O)cc1)c1ccccn1 (stereo not given) | 96.2% (inactive)
27 | O=C(Nc1ccc(Cl)cc1)Nc1ccc(Nc2nncc3ccccc23)cc1 | 18.3% (inactive)
28 | OCc1nnn(-c2ccccc2)c1CO | 96.7% (inactive)
29 | COc1ccc2c(c1)C(=O)c1c-2c(=O)n(CCCCCCC(=O)NO)c2ccccc12 | 13.3% (inactive)
30 | CN1COc2ccc3ccccc3c2C1 | 106% (inactive)
31 | O=C(Nc1cccc2ccccc12)c1cc2c(cc1Br)OCO2 | 104% (inactive)
32 | O=C1C[C@@H]2/C(=C(O)\C=C\c3ccccc3)C(=O)C=C[C@@H]2O1 | -7.83% (active)
33 | NC(=O)c1ncn([C@@H]2O[C@H](CO)[C@@H](O)[C@H]2O)n1 | 83.7% (inactive)
34 | CCCCN(CCCC)CCCOC(=O)c1ccc(N)cc1 | 101% (inactive)
35 | COc1cc([C@@H]2c3cc4c(cc3C(O[C@@H]3O[C@@H]5CO[C@@H](c6cccs6)OC5[C@H](O)[C@H]3O)C3COC(=O)[C@@H]32)OCO4)cc(OC)c1O (stereo not given in full) | 5.54% (active)
36 | O=C(Nc1ccc(Cl)cc1Cl)Nc1ccc(-c2cccnc2)cc1N1CCC(CO)CC1 | 26.8% (inactive)
37 | CCN(CC)CCCCNc1c2ccccc2[n+](C)c2c1[nH]c1ccccc12 | 80.2% (inactive)
38 | Cc1ccc(NC(=O)Nc2ccc(-c3cccnc3)cc2N2CCC(CO)CC2)cc1 | 20.2% (inactive)
39 | COc1cc(C2CC(c3ccc(C)cc3)=NN2C(C)=O)ccc1Oc1ccnc2cc(Cl)ccc12 (stereo not given) | 90.7% (inactive)
40 | C[n+]1c2ccccc2c(NC2CCNCC2)c2[nH]c3ccccc3c21 | 87.5% (inactive)
